Our source for the inhibition values is PubChem BioAssay AID485350 (ICCB-Longwood Screening Facility, Harvard Medical School, 2010).

The structures appear in SMILES notation. Where “and” joins values, the source holds several entries; their conditions need not be identical. Equal entries are not always repeated. Among all 84,000 compounds or so, about 95 (0.1%) were called active. What follows is part of a selection rich in actives, with near analogues and random picks from the rest. Values without a mark were called inactive. Rule as the data show it: active = inhibition above about 25% (passing the limit was not always enough); inactive = the rest.

The assay has as its system BasE (2,3-dihydroxybenzoate-AMP ligase), Acinetobacter baumannii ATCC 17978. As to the kind of experiment: BasE siderophore enzyme inhibitors, primary screen, biochemical, Acinetobacter baumannii ATCC 17978, fluorescence polarization (AID 485350).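 Also: 0% = negative plate control signal and 100% = positive plate control signal.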 Conditions: purified BasE, fluorescence polarization binding displacement; active compounds read high; concentration not given here. A general note: Polarisation of emitted light reports the rotation of a fluorescent probe.
Take `CCOC(=O)c1c(C)oc2ncnc(N(C)Cc3ccccc3)c12`: the inhibition is 1.14%.
Turning to `Cc1ccc(N=C2C(=O)N(CN3CCCC(C)C3)c3ccccc32)cc1` (stereo not drawn), the inhibition was 0.38%.
In the case of `CCNC(=O)c1ccc(OCc2c(C)noc2C)c(OC)c1` it was -0.55%.
In the case of `Cc1csc(NC(=O)C2CCC(CNS(=O)(=O)c3cccc4nsnc34)CC2)n1` (stereo not drawn) it was 28.5% (active).
In the case of `COC(=O)CCC1(C(=O)O)CCOC(C)(C)C1` (stereo not drawn) it was 0.97%; in that of `CCn1cnc2c(=O)oc3ccc(S(=O)(=O)N4CCN(c5cc(Cl)ccc5C)CC4)cc3c21`, 2.98%; in that of `OCC1OC(Oc2ccc3cc(Br)ccc3c2)C(O)C(O)C1O` (stereo not drawn), -1.6%.
Turning to `O=C(CCNC(=O)NC12CC3CC(CC(C3)C1)C2)Nc1ccc(-n2cnnn2)cc1`, the inhibition was 2.05%.
In the case of `Cc1nn2cnnc2c(C)c1CCC(=O)NCCCc1ccccc1` it was -4.03%.
In the case of `Cc1cc(C(=O)OCc2cc(=O)oc3cc4c(cc23)CCC4)c(C)o1` it was -0.6%; in that of `CSc1nnc(C)n1Cc1ccccc1`, -0.73%.
In the case of `COc1ccc(OCCNS(=O)(=O)Cc2ccccc2)cc1` it was 3.47%; in that of `CCCN(CCC)Cc1ccc(CNc2nc(-c3ccc(OC)cc3)no2)o1`, -0.49%; in that of `CCC(CO)n1c(SCC(=O)Nc2ccc(C)c(C)c2)nc2cc(OC)c(OC)cc2c1=O` (stereo not drawn), 1.28%.
For the compound `Cc1occc1C(=O)Nc1cccc(-c2nn[nH]n2)c1`, the inhibition is 1.61%.
In the case of `CC(C(=O)N1CCCc2ccccc21)n1nc(-c2cccs2)oc1=O` (stereo not drawn) it was -0.37%; in that of `CC(Oc1ccc(F)cc1)C(=O)O` (stereo not drawn), -0.06%; in that of `O=C(CSc1cccc[n+]1[O-])c1cc2c3c(c1)CC(=O)N3CCC2`, 1.79%.
In the case of `CN(C)S(=O)(=O)c1ccc(C(=O)OCC(=O)N2CCCCC2)cc1`, the inhibition is 0.92%.
In the case of `CCCCN(C)S(=O)(=O)c1ccc2c(c1)CCN2C(=O)CCC(=O)O` it was 1.97%; in that of `N#CCSc1[nH]c(=O)c(-c2nc(-c3ccccc3)cs2)cc1C#N`, 1.84%.
In the case of `S=C(Nc1cccnc1)Nc1ccccc1N1CCCCC1` it was 3.7%; in that of `S=c1[nH]nc(-c2ccncc2)n1/N=C/c1cccnc1`, -0.5% and 1.06%; in that of `CC1CN(CC(=O)Nc2ccccc2C(C)C)CC(C)O1` (stereo not drawn), -1.49%.
In the case of `O=S(=O)(NCc1ccc2c(c1)OCO2)c1cccc2nsnc12` it was 0.67%.
With `COc1ccc(CC(=O)N/N=C2/CC(=O)CC(C)(C)C2)cc1`, the inhibition is -0.19%.
For the compound `Cc1ccc(S(=O)(=O)Nc2nc(O)c(C3=c4ccccc4=NC3=O)s2)cc1`, the inhibition was 2.18%.
In the case of `COc1ccc(CNn2cnnc2SCc2ccc(F)cc2)cc1OC` it was -1.54%; in that of `CCOC(=O)c1c(-c2ccco2)csc1NC(=O)COC(=O)Cn1[nH]c(=O)c2ccccc2c1=O`, 3.28%.
In the case of `CN(C)CCN=c1cc(-c2ccccc2)oc2ccc(Cl)cc12` it was -2.16%.
In the case of `Cc1cc(C)nc(SCC(=O)OCC(=O)N2CCc3ccccc32)n1` it was -2.45%; in that of `Cc1ccccc1Nc1nc(N)nc(Cn2cc(Br)ccc2=O)n1`, 2.02%; in that of `CCOC(=O)CSc1ncnc2sc3c(c12)CCC3`, -0.59%.
Turning to `COc1cccc(-c2noc(COC(=O)c3ccccc3-c3ccccc3C#N)n2)c1`, the inhibition is 1.11%.
In the case of `COC(=O)C1=CN(C(C)C)C=C(C(=O)OC)C1c1cccs1` it was -11.7%.
In the case of `COc1ccc(-n2c(-c3ccc(Cl)cc3)cnc2SCc2nccn2C)cc1` it was -1.16%; in that of `COCCn1c(C)cc(C(=O)CSc2nc(C)c(C)n2C2CCCCC2)c1C`, -0.27%.
In the case of `COc1ccc(-c2noc(C3CCN(C(=O)OC(C)(C)C)CC3)c2C(=O)O)cc1` it was 1.39%; in that of `C=CCN(CC=C)C(=O)CSc1nnc2c3ccccc3n(C)c2n1`, 4.82%; in that of `CCOCCCn1c(CC(N)=O)n[nH]c1=S`, 0.4%.
As for `C(=N\n1cnnc1)/c1ccc(OC2OCCOC2Oc2ccc(/C=N/n3cnnc3)cc2)cc1` (stereo not drawn), the inhibition was 1.12%.
In the case of `CCN1C(=O)/C(=C/N(C(C)=O)c2ccccc2)OC1=S` it was 1.08%; in that of `O=C(N/N=C/c1cccnc1)c1ccc(CN2CCOCC2)cc1`, 1.66%.
In the case of `Cc1nc2c(cnn2C(C)C)c(C)c1CCC(=O)OC(C)C(=O)Nc1ccc(C(N)=O)cc1` (stereo not drawn) it was -3.6%.
With `CC(=O)NCCC(=O)Nc1nccs1`, the inhibition was -1.55%.
In the case of `O=C(CCC1CC(=O)OC1c1ccccc1)Nc1nccs1` (stereo not drawn) it was 0.54%; in that of `Cc1cc(N2CCN(C)CC2)nc2ccc(NC(=O)NC3CCCC3)cc12`, -2.82%; in that of `CC(=O)NCc1ccc(-c2csc(CC(=O)Nc3ccc(C)cc3C)n2)o1`, 0.82%.
In the case of `Cc1ccsc1C(=O)OCc1nc2sc3c(c2c(=O)[nH]1)CCCC3` it was -0.18%; in that of `CCOC(=O)Cn1c(=O)c(=O)n(C)c2c1c(C)nn2-c1ccccc1`, -0.65%; in that of `Cc1nc(SCC(=O)NC(C)(C#N)C2CC2)c2c(C)c(C)sc2n1` (stereo not drawn), -0.09%.
Turning to `CC(Sc1nnc(N)s1)C(=O)NCCC1=CCCCC1` (stereo not drawn), the inhibition was 2.13%.
In the case of `NNC(=O)c1ccc(COc2ccccc2)o1` it was -1.29%; in that of `Cc1cc(C)n(-c2ccc(C(=O)OCC(=O)C(C)(C)C)cc2)n1`, -0.47%.
For the compound `CC1CN(C(=O)Cn2nc(-c3cccc(-n4cccc4)c3)oc2=O)CC(C)O1` (stereo not drawn), the inhibition was -1.31%.
In the case of `NC(=O)CSc1nnc(SCCOc2ccccc2)s1` it was 0.35%; in that of `O=C(CSc1ncnc2c1nnn2Cc1ccc(F)cc1)NC1CCCC1`, -1.58%; in that of `CCc1c(C)nc2n(c1=O)C(CS(=O)(=O)c1ccc3ccccc3c1)CS2` (stereo not drawn), 2.08%.
Consider `CCN(CC)CC(O)Cn1c(=O)n(CC(O)CN(CC)CC)c(=O)n(CC(O)CN(CC)CC)c1=O` (stereo not drawn), for which the inhibition is -0.02%.
In the case of `COCC(C)NC(=O)Nc1c[nH]c2ccccc12` (stereo not drawn) it was -1.24%; in that of `CCCCn1c(N)c(N(C(=O)c2ccc(Cl)c(Cl)c2)C2CCCC2)c(=O)[nH]c1=O`, 2.21%.
In the case of `C=CCn1c(COc2ccccc2F)nnc1SC(C)C(=O)NC(N)=O` (stereo not drawn) it was 0.29%.
In the case of `O=C(OCC(=O)N1CCOCC1)c1ccc(Cl)cc1` it was 0.53%; in that of `C=CCN(S(=O)(=O)c1ccc(Cl)cc1)S(=O)(=O)c1ccccc1OC`, 5.47%.
Turning to `CCC(CC)=NNC(=O)c1cc(-c2ccccc2)n[nH]1`, the inhibition is 0.72%.
In the case of `Cc1ccc2cc(C#N)c(NCCNC(=O)Nc3ccccc3C)nc2c1` it was 4.18%.
In the case of `O=C(Nc1ccccc1)Nc1ccc(Cl)c(Cl)c1` it was 2.62%; in that of `CCN(Cc1ccc2c(c1)OCCO2)C(=O)c1ccc(-n2cccn2)cc1`, -0.56%; in that of `C=CCn1c(CCSCc2ccc(OC)cc2)n[nH]c1=S`, -0.73%.
In the case of `Cc1ccc(Nc2nc(N)nc(CSc3nc4c(n3-c3ccccc3)CCCC4)n2)cc1` it was -1.36%; in that of `Nn1c(SCC2CCCCO2)nnc1-c1ccncc1` (stereo not drawn), 1.26%; in that of `Cc1cc(C)n(-c2ccc(Cl)c(C(=O)OCC(=O)NCc3ccco3)n2)n1`, 1.59%.
Turning to `CCCCNc1ncc2c(n1)c(=O)c(C#N)c1[nH]c3ccccc3c(=O)n12`, the inhibition is -8.32%.
In the case of `Cc1ccc(/C=C/C(=O)OCC(=O)c2cc(C)c(C)cc2C)o1` it was 1.01%.
In the case of `CC(C)[C@H](NC(=O)C1CCCCC1)c1nc2ccccc2[nH]1`, the inhibition is -0.24%.
In the case of `O=C(c1cc(Cl)c(O)c(Cl)c1)N1CCc2ccccc2C1`, the inhibition was 3%.
In the case of `COc1ccc(C)cc1NC(=O)C(OC(=O)c1ccc(Br)o1)c1ccccc1` (stereo not drawn) it was -0.6%.
As for `Cc1cc(C(=O)OCC(=O)c2cc(C)n(-c3ccc(Cl)cc3)c2C)no1`, the inhibition is 1.57%.
In the case of `O=C(NCCSc1ncc(-c2ccccc2)[nH]1)c1ccco1` it was -0.84%; in that of `Cc1cccc(C(=O)NCC(=O)NN)c1`, 0.12%; in that of `Cc1nn(CCC#N)c2nc(-c3ccc(F)cc3)cc(C(=O)O)c12`, 0.45%.
In the case of `C/C(=N/NC(=O)CCc1ccccc1)C1CC1` it was 2.92%.
In the case of `c1ccc(-n2nnnc2Sc2nnc3n2CCCCC3)cc1` it was -0.02%; in that of `CN(C(=S)NCc1ccccc1)C1CCCCC1`, 1.12%; in that of `Cc1c(CCC(C)C)c(NCCN2CCOCC2)n2c(nc3ccccc32)c1C#N`, 2.4%.
For the compound `CC(C)CN(CC(C)C)C(=O)C1CCN(S(=O)(=O)c2cccc3nsnc23)CC1`, the inhibition is -0.22%.
On to `CNC(=O)c1ccc(N2CCOc3ccc(Cl)cc32)s1`, for which the inhibition was -0.32%.
In the case of `COC(=O)c1cc(S(=O)(=O)N(CCCN2CCOCC2)C2CCN(C)CC2)cn1C` it was -0.33%; in that of `CN(CC(=O)Nc1ccccc1Cl)Cn1nc(-c2ccco2)oc1=S`, 1.44%.
In the case of `CCOc1ccc(-n2cc(C(=O)N3CCN(c4ccccc4OC)CC3)c3cc(OC)c(OC)cc3c2=O)cc1` it was 0.29%.
In the case of `Cc1ccc(NC(=O)CCn2c(=O)sc3ccccc32)cc1C` it was 2.16%; in that of `Cc1cccc(NC(=O)NCC(=O)NC2CC2)c1`, -0.65%; in that of `OC(CN1CCCCC1)CN1c2ccccc2Sc2ccccc21` (stereo not drawn), -0.28%.
Turning to `O=C1CCC2(C(=O)OCCCn3c(=O)[nH]c4ccccc43)Sc3ccccc3N12` (stereo not drawn), the inhibition was 1.34%.
In the case of `Cc1cc(C)n(C(=O)N2c3ccccc3Sc3ccccc32)n1` it was 2.13%; in that of `COC(=O)C(NC(=O)c1ccc(Cl)cc1)C(F)(F)F` (stereo not drawn), 7.11%.
In the case of `CCCc1nnc(SCC(=O)N2CCCc3ccccc32)n1CC` it was -5.47%; in that of `CCN(CC)Cc1cc(C(=O)O)co1`, -4.35%.
For `O=C(Cn1c(=O)oc2ccccc21)NCc1ccccc1`, the inhibition was -2.65%.
In the case of `COc1ccccc1OCCCn1cc(/C=C2/C(=N)N3C=CSC3=NC2=O)c2ccccc21` it was 2.49%; in that of `CCOc1cc(C(=O)CCC(=O)O)ccc1O`, 0.21%; in that of `O=C1Nc2ccccc2OC1CC(=O)N1CCN(Cc2ccc3c(c2)OCO3)CC1` (stereo not drawn), -0.54%.
In the case of `O=C(OCCN1CCCCC1)c1ccc(F)cc1` it was -3.82%.
In the case of `Cn1c(=O)c2c(SC/C(O)=C(\C#N)c3nc4ccccc4[nH]3)nc(C(C)(C)C)nc2n(C)c1=O` it was 0.74%; in that of `COc1ccccc1NC(=O)c1ccc(N2CC3CC(C2)c2cccc(=O)n2C3)c(NC(=O)c2cccnc2)c1` (stereo not drawn), -1.5%.
As for `COc1ccc(-n2cc3c(c(C#N)c2=N)CC(C)(C)CC3=O)c(OC)c1`, the inhibition is -12.9%.
In the case of `Cc1noc(/C=C/N2CCOCC2)c1S(=O)(=O)N(C)CCc1ccc(Cl)cc1` it was 3.54%; in that of `CC12CCC(=O)N1C(C(=O)OCc1cc(=O)n3cc(Br)ccc3n1)CS2` (stereo not drawn), 3.92%; in that of `O=C(CSc1nc2cc3c(cc2c(=O)n1Cc1ccc2c(c1)OCO2)OCO3)NCCc1ccccc1`, 0.07%.
Consider `CCOC(=O)c1sc(=NC(C)=O)n(C)c1C`, for which the inhibition is -1.69%.
In the case of `CCN(C(=O)COc1ccc(Cl)cc1C)c1ccccc1` it was 0.83%; in that of `C(=C\c1ccccc1)/CNCCCN1CCOCC1`, 0.89%.
Take `Cc1ccc(N2C(=O)CCC(C(=O)OCc3nnc(-c4ccccc4)o3)C2c2cccs2)cc1` (stereo not drawn): the inhibition was 1.51%.

The inhibition is the relative decrease from the control value, in per cent.
